Source: PubChem BioAssay (NCI)
This is part of a sample that, as a whole, favours compounds with a hit. Of some 79,000 tested, about 15% had one in any assay. Calls of active or inactive are those of the source. No stated cut-off is given here; in the data, active means growth inhibition above about 70%; inactive means the rest.

How the values were obtained:
[1] = NCI Yeast Anticancer Drug Screen. Data for the rad52 strain (AID 147);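 further: 0% = growth of vehicle-treated control cultures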; settings: S. cerevisiae rad52 mutant growth inhibition, hits give high values
Summary of the method: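 Here a repair-compromised yeast strain receives each compound; its growth is then quantified and normalised to vehicle-only controls.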

[2] = NCI Yeast Anticancer Drug Screen. Data for the wt1 strain (AID 149);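 further: 0% = growth of vehicle-treated wt1 cultures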; settings: S. cerevisiae wt1 strain (SPY 50644) growth inhibition, hits give high values
Summary of the method: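 wt1 yeast, compound-treated; % growth inhibition vs vehicle control.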

[3] = NCI Yeast Anticancer Drug Screen. Data for the mgt1 strain (AID 153); settings: S. cerevisiae mgt1 mutant growth inhibition, hits give high values
Summary of the method: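 Measured: inhibition of mgt1 yeast growth by compound, normalized to vehicle-treated cultures.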

[4] = NCI Yeast Anticancer Drug Screen. Data for the rad50 strain (AID 155);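 further: 0% = growth of vehicle-only cultures of the same strain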; settings: S. cerevisiae rad50 strain growth inhibition, hits give high values
Summary of the method: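 Genetically altered yeast (DNA repair pathway); compound treatment; growth inhibition vs vehicle ctrl.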

[5] = NCI Yeast Anticancer Drug Screen. Data for the mec2-1 strain (AID 157); settings: S. cerevisiae mec2-1 strain, hits give high values
Summary of the method: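 Using mec2-1 yeast: add compound, measure growth, express inhibition versus vehicle-treated cultures.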

[6] = NCI Yeast Anticancer Drug Screen. Data for the rad14 strain (AID 159);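 further: 0% = growth of vehicle-treated control cultures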; settings: S. cerevisiae rad14 strain growth inhibition, hits give high values
Summary of the method: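 Test compounds were applied to a repair-deficient yeast strain. Its growth was then compared with that of cultures given vehicle alone, and inhibition was expressed relative to those controls.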

[7] = NCI Yeast Anticancer Drug Screen. Data for the sgs1 mgt1 strain (AID 161);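 further: 0% = growth of cultures given vehicle only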; settings: S. cerevisiae sgs1 mgt1 strain, hits give high values
Summary of the method: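 This yeast growth screen uses a strain with defined DNA-repair lesions; compound-treated growth is compared with vehicle-treated growth.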

[8] = NCI Yeast Anticancer Drug Screen. Data for the cln2 rad14 strain (AID 165);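 further: 0% = growth equal to vehicle treated cultures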; settings: S. cerevisiae cln2 rad14 strain, hits give high values
Summary of the method: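 Yeast strain cln2 rad14, bearing defects in cell cycle control and DNA repair, serves as the test system; values reflect growth inhibition compared with vehicle.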

[9] = NCI Yeast Anticancer Drug Screen. Data for the bub3 strain (AID 167); settings: S. cerevisiae bub3 mutant strain, hits give high values
Summary of the method: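 Yeast carrying a defined mutation is treated with each compound, and growth is compared with that of vehicle-exposed cells to give inhibition.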

[10] = NCI Yeast Anticancer Drug Screen. Data for the wt2 strain (AID 169);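 further: 0% = growth of vehicle-treated yeast cultures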; settings: S. cerevisiae wt2 strain growth inhibition, hits give high values
Summary of the method: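 Treated yeast vs. vehicle-treated yeast: growth inhibition determined.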

[11] = NCI Yeast Anticancer Drug Screen. Data for the mlh1 strain (AID 171);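 further: 0% = growth of vehicle-treated control cultures of the same strain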; settings: S. cerevisiae mlh1 strain growth inhibition, hits give high values
Summary of the method: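 A yeast strain with a defined genetic lesion serves as the test organism. Cultures receive compound or vehicle, and growth is measured.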

[12] = NCI Yeast Anticancer Drug Screen. Data for the sgs1 strain (AID 173);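 further: 0% = growth of vehicle-only control cultures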; settings: S. cerevisiae sgs1 mutant, hits give high values
Summary of the method: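 A genetically defined yeast mutant is incubated with the test compound, and its growth is compared to that of the same strain given vehicle.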

[13] = NCI Yeast Anticancer Drug Screen. Data for the mlh1 rad18 strain (AID 175); settings: S. cerevisiae mlh1 rad18 strain growth inhibition, hits give high values
Summary of the method: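 Steps: expose repair-defective yeast to compound; measure growth; express inhibition against vehicle-treated controls.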

[14] = NCI Yeast Anticancer Drug Screen. Data for the rad18 strain (AID 177); settings: S. cerevisiae rad18 mutant growth inhibition, hits give high values
Summary of the method: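 Measured value is growth inhibition of a yeast strain bearing a DNA repair alteration, referenced to vehicle-treated cells.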

[15] = NCI Yeast Anticancer Drug Screen. Data for the rad50EPP+ strain (AID 151);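 further: 0% = growth of vehicle-treated control cultures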; settings: S. cerevisiae rad50 mutant strain, hits give high values
Summary of the method: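 Read-out is yeast growth inhibition relative to vehicle; cells used were the rad50EPP+ strain.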

[16] = NCI Yeast Anticancer Drug Screen. Data for the CLN2oe strain (AID 163);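 further: 0% = growth of vehicle-only control cultures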; settings: S. cerevisiae CLN2oe strain, hits give high values
Summary of the method: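 Whole-cell yeast growth assay. A strain engineered for altered cell-cycle control received compound, and inhibition relative to vehicle-treated cultures was recorded.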

[17] = at 5.0 µM (retest, dose inferred, filed as 0.5)
[18] = at 50.0 µM (retest, dose inferred, filed as 5.0)

Measured: growth inhibition

CCCCOc1ccc2nc(C)cc(N=[N+]=[N-])c2c1
inactive: [1]; at 1.2 µM 8% | [1]; at 3.7 µM 9% | [1]; at 11.0 µM 14% | [1]; at 33.0 µM 20% | [2]; at 1.2 µM 11% | [2]; at 3.7 µM 10% | [2]; at 11.0 µM 11% | [2]; at 33.0 µM 15% | [2]; at 100.0 µM 69% | [3]; at 1.2 µM 6% | [3]; at 3.7 µM 7% | [3]; at 11.0 µM 12% | [3]; at 33.0 µM 32% | [4]; at 1.2 µM 4% | [4]; at 3.7 µM -4% | [4]; [17] 19% | [4]; at 11.0 µM -1% | [4]; at 33.0 µM 33% | [4]; [18] 49% | [4]; at 50.0 µM 19.7% | [5]; at 1.2 µM 11% | [5]; at 3.7 µM 8% | [5]; [17] 7% | [5]; at 11.0 µM 14% | [5]; at 33.0 µM 28% | [5]; [18] -1% | [5]; at 50.0 µM 23.8% | [6]; at 1.2 µM 7% | [6]; at 3.7 µM 5% | [6]; at 11.0 µM 11% | [6]; at 33.0 µM 48% | [7]; [17] 12% | [7]; [18] -13% | [8]; [17] 6% | [8]; at 50.0 µM 40.8% | [9]; at 1.2 µM 11% | [9]; at 3.7 µM 9% | [9]; [17] 5% | [9]; at 11.0 µM 12% | [9]; at 33.0 µM 31% | [9]; [18] 33% | [9]; at 50.0 µM 37% | [10]; at 1.2 µM 7% | [10]; at 3.7 µM 6% | [10]; at 11.0 µM 10% | [10]; at 33.0 µM 33% | [11]; at 1.2 µM 7% | [11]; at 3.7 µM 10% | [11]; at 11.0 µM 13% | [11]; at 33.0 µM 38% | [12]; at 1.2 µM 12% | [12]; at 3.7 µM 13% | [12]; at 11.0 µM 15% | [12]; at 33.0 µM 41% | [13]; [17] 8% | [14]; at 1.2 µM 16% | [14]; at 3.7 µM 19% | [14]; at 11.0 µM 23% | [14]; at 33.0 µM 51%
active: [1]; at 100.0 µM 86% | [3]; at 100.0 µM 90% | [4]; at 100.0 µM 92% | [5]; at 100.0 µM 79% | [6]; at 100.0 µM 98% | [7]; at 50.0 µM 91.2% | [8]; [18] 70% | [9]; at 100.0 µM 87% | [10]; at 100.0 µM 93% | [11]; at 100.0 µM 97% | [12]; at 100.0 µM 96% | [13]; [18] 93% | [13]; at 50.0 µM 74.2% | [14]; at 100.0 µM 96%

O=C(O)c1c2ccc(Cl)cc2nc2[nH]c(=O)[nH]c(=O)c12
active: [9]; [18] 82% | [9]; at 50.0 µM 79.5%
inactive: [1]; at 1.2 µM -38% | [1]; at 3.7 µM -34% | [1]; at 11.0 µM -25% | [1]; at 33.0 µM -30% | [1]; at 100.0 µM -13% | [15]; at 1.2 µM -13% | [15]; at 3.7 µM -46% | [15]; at 11.0 µM -10% | [15]; at 33.0 µM 28% | [15]; at 100.0 µM 50% | [3]; at 1.2 µM -37% | [3]; at 3.7 µM -31% | [3]; at 11.0 µM -35% | [3]; at 33.0 µM -5% | [3]; at 100.0 µM 17% | [4]; at 1.2 µM -56% | [4]; at 3.7 µM -28% | [4]; [17] 47% | [4]; at 11.0 µM -32% | [4]; at 33.0 µM -23% | [4]; [18] 45% | [4]; at 50.0 µM 29.4% | [4]; at 100.0 µM 36% | [5]; at 1.2 µM -63% | [5]; at 3.7 µM -50% | [5]; [17] 47% | [5]; at 11.0 µM -37% | [5]; at 33.0 µM -43% | [5]; [18] 52% | [5]; at 50.0 µM 36.9% | [5]; at 100.0 µM -30% | [6]; at 1.2 µM -14% | [6]; at 3.7 µM -16% | [6]; at 11.0 µM -21% | [6]; at 33.0 µM -22% | [6]; at 100.0 µM 3% | [7]; [17] 13% | [7]; [18] 26% | [7]; at 50.0 µM 27.6% | [16]; at 1.2 µM -45% | [16]; at 3.7 µM -33% | [16]; at 11.0 µM -24% | [16]; at 33.0 µM -13% | [16]; at 100.0 µM -1% | [8]; [17] 64% | [8]; [18] 12% | [8]; at 50.0 µM 9.2% | [9]; at 1.2 µM -57% | [9]; at 3.7 µM -40% | [9]; [17] 36% | [9]; at 11.0 µM -29% | [9]; at 33.0 µM -5% | [9]; at 100.0 µM 50% | [10]; at 1.2 µM -30% | [10]; at 3.7 µM -33% | [10]; at 11.0 µM -25% | [10]; at 33.0 µM -23% | [10]; at 100.0 µM 4% | [11]; at 1.2 µM -29% | [11]; at 3.7 µM -24% | [11]; at 11.0 µM -29% | [11]; at 33.0 µM -11% | [11]; at 100.0 µM 30% | [12]; at 1.2 µM -39% | [12]; at 3.7 µM -31% | [12]; at 11.0 µM -26% | [12]; at 33.0 µM -10% | [12]; at 100.0 µM 1% | [13]; [17] 45% | [13]; [18] 54% | [13]; at 50.0 µM 31.7% | [14]; at 1.2 µM -21% | [14]; at 3.7 µM -17% | [14]; at 11.0 µM -9% | [14]; at 33.0 µM -1% | [14]; at 100.0 µM 7%

CC(=O)/C=C/c1cccc([N+](=O)[O-])c1
inactive: [1]; at 1.2 µM 2% | [1]; at 3.7 µM 4% | [1]; at 11.0 µM 9% | [1]; at 33.0 µM 29% | [2]; at 1.2 µM 1% | [2]; at 3.7 µM 4% | [2]; at 11.0 µM 8% | [2]; at 33.0 µM 16% | [2]; at 100.0 µM 68% | [3]; at 1.2 µM 1% | [3]; at 3.7 µM 2% | [3]; at 11.0 µM 7% | [3]; at 33.0 µM 48% | [4]; at 1.2 µM 0% | [4]; at 3.7 µM 3% | [4]; [17] -4% | [4]; at 11.0 µM 8% | [4]; at 33.0 µM 20% | [5]; at 1.2 µM 0% | [5]; at 3.7 µM 2% | [5]; [17] 2% | [5]; at 11.0 µM 3% | [5]; at 33.0 µM 29% | [5]; [18] 56% | [5]; at 50.0 µM 51%
active: [1]; at 100.0 µM 86% | [3]; at 100.0 µM 94% | [4]; [18] 84% | [4]; at 50.0 µM 82% | [4]; at 100.0 µM 89%
